High-throughput results as filed in PubChem BioAssay.
Pf Dd2 growth: inhibitors of Plasmodium falciparum Dd2 growth; Potency, µM (series often up to 28.9 µM), actives largely listed as inhibitors; P. falciparum Dd2 growth, SYBR Green, 72 h; AID 1347417; 4.3% of 120,000 active; active = well fitted inhibition curve with a large enough effect; also: nearly all actives have a fitted effect of over 65% in size
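Infected erythrocytes (Dd2, 0.3% parasitemia, 2.5% hematocrit final) are added to compound in RPMI-1640/Albumax II medium, grown 72 h at 37C in low oxygen, then lysed with saponin/Triton-X containing SYBR Green and read by fluorescence.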
Large screens that a line does not name were inactive. Many of the other results were omitted from the sample, so hits are more common in it than they were.

Cc1cc(C(F)(F)F)nn1CCNC(=O)[C@H]1CCC[C@H](O)C1	none
COc1ccc(CNC(=O)Cn2c(=O)oc3cc(S(=O)(=O)N4CCC(C)CC4)ccc32)cc1	none
CCc1nc2c(c(-c3ccc(OC)cc3)n1)CCN(Cc1ccsc1)CC2	none
COc1ccc(CC(=O)N2CCC3(CC2)N(C)C(=O)CS3(=O)=O)cc1Cl	none
Cn1ncc(N2CCC(C(=O)Nc3ccccc3CCc3ccccn3)C2)cc1=O (stereo not drawn)	none
C[C@]1(CO)C2CC[C@@H](O)[C@@H](CC(=O)N3CCCC3)[C@]2(C)CC[C@H]1OC(=O)Nc1cccc(F)c1 (stereo partly drawn)	none
NC(=O)[C@H]1C[C@@H](O)[C@H](O)[C@H]2[C@@H]1SC(=NCC1CCCCC1)N2Cc1ccc(F)cc1	none
CC(C)c1nc(NC2CCCC2)ncc1C(=O)O	none
COCCN1C(=O)c2ccccc2C(C(=O)Nc2cc(C)ccc2OC)C12CCCCC2 (stereo not drawn)	Pf Dd2 growth 10µM
CCN(c1ccccc1)c1nnc(NC(=O)Nc2cccc(C(F)(F)F)c2)s1	none
C#CCN(C)C(=O)[C@@H]1CCCN1[C@@H](C(=O)NC)c1ccc(OC)cc1	none
Cc1ccc2nc(CO[C@H]3CN(Cc4ccc(C(F)(F)F)cc4)C[C@H]3F)[nH]c2c1	Pf Dd2 growth 8.91µM
COc1ccccc1N1CCCc2ncc(C(=O)NCCc3c[nH]c4ccccc34)cc21	none
Cc1ccc(NC(=O)c2ccc(N(Cc3ccccc3)S(C)(=O)=O)cc2)cc1	Pf Dd2 growth 6.3µM
CCOC(=O)c1[nH]c(C)c(CCC(=O)NCc2ccccc2)c1C	none
Cc1ccc(C2NC(=O)N(CC(=O)Nc3ccc(C(C)C)cc3)C3=C2C(=O)OC3)cc1 (stereo not drawn)	none
CC(=O)N1CC2(CCN(Cc3nnc(-c4ccco4)o3)CC2)CC1C(=O)O (stereo not drawn)	none
CCOC(=O)N1CCN(C(=O)CN(c2ccccc2F)S(=O)(=O)c2ccc(C)cc2)CC1	none
Cc1cc(-c2nc(CC(C)C)nn2-c2ccccn2)cc(S(N)(=O)=O)c1C	none
Cc1cc(C)n(CCC(=O)N2CCCC(c3nnnn3C)C2)n1 (stereo not drawn)	none
CN(Cc1cc(F)c(F)c(F)c1)C1CCc2nn(CC3CC3)c(=O)n2CC1 (stereo not drawn)	none
CC(C)C[C@@H]1N[C@H](C(=O)NC2CCC2)Cc2cn(CC3CC3)c3cccc1c23	Pf Dd2 growth 14µM
CN(C)[C@@H]1CO[C@H](CNC(=O)c2ccccc2)[C@H]1O	none
COCC(=O)N1CCCCCC1c1nnc(-c2ccccc2)o1 (stereo not drawn)	none
O=C(C[C@H]1NC(=O)c2ccccc2NC1=O)Nc1cccc2[nH]ccc12	none
CC(C)NC(=O)Nc1ccc2c(c1)N(C)C(=O)c1ccccc1S2	none
Cn1cnc(C(=O)N2CCC(N3CC4CC(C3)[C@H]3CCCC(=O)N3C4)CC2)c1 (stereo partly drawn)	none
C[C@@H]1CN(c2nc(-c3ccccc3)no2)CC[C@@]1(O)C1CCC1	none
CN(C)C[C@@H]1CN(c2ncccn2)C[C@H]1NC(=O)c1ccnn1C	none
O=C(c1ccccc1)N1CCC(n2cc(-c3nc(-c4ccccc4)no3)nn2)C1 (stereo not drawn)	none
CCCCOc1ccc(C2=NC(c3cccs3)=Nc3ccc(OC)cc3N2)cc1	none
Cc1nc(N2CCC(NC(=O)c3cccs3)CC2)cc(C(F)(F)F)n1	Pf Dd2 growth 5.01µM
CN1c2cc(C(=O)NCc3ccccc3C(F)(F)F)ccc2C(=O)N2CCCCC21 (stereo not drawn)	none
Cc1[nH]ncc1CNC(=O)CCC[C@@H]1[C@H]2CCCN3CCC[C@@H](CN1Cc1cccnc1)[C@@H]23	none
COc1ccccc1-c1nc(C(=O)NCc2ccc3c(c2)OCO3)n2ccncc12	Pf Dd2 growth 13µM
Cc1ccc(C)c(NC(=O)Cn2c(=O)n(-c3ccccc3)c(=O)c3c2cc(C)n3C)c1	none
Cc1ccc(OCC(=O)N2CCCN(S(C)(=O)=O)c3ccccc32)cc1	none
O=C(Nc1ccc2c(c1)OCO2)N1CCc2onc(-c3ccc(F)c(F)c3)c2C1	none
Cc1cc(C)c(C(=O)N(CC2CCN(C3Cc4ccccc4C3)CC2)CC2CCCO2)o1 (stereo not drawn)	none
Cc1nc2c(c(-c3ccc(O)cc3)n1)CN(Cc1ccsc1)CCC2	none
CC1CCCN(c2ncnc3c2CN(c2ccccc2F)C(=O)CN3C)C1 (stereo not drawn)	none
Cc1ncoc1C(=O)N1CCCC(c2nnnn2C)C1 (stereo not drawn)	none
CC1CCCN(Cc2c(O)ccc3c(=O)c(-c4ccccc4Cl)c(C(F)(F)F)oc23)C1 (stereo not drawn)	Pf Dd2 growth 0.891µM
COCc1cc(C)nc2sc(C(=O)Nc3ccccc3O)c(N)c12	Pf Dd2 growth 8.9µM
Cc1ccc(NC(=O)Nc2nnc(N(CC(C)C)CC(C)C)s2)cc1Cl	none
COc1ccc(NC(=O)C2(Cc3ccccc3)CCCCC(=O)N2)c(OC)c1 (stereo not drawn)	none
